Measurements from PubChem BioAssay (EPA / NIEHS).
The source made the active and inactive calls. How the source made its calls: active means hit-call score of the fitted dose curve at least 0.9, where 1 is the maximum; inactive means score below 0.9.

Legend:
[1] = target: Bile acid receptor (Homo sapiens) (UniProt Q96RI1); assay: ATG_IR1_CIS: Attagene CIS-FACTORIAL HepG2 Assay for human Nuclear Receptor Subfamily 1 Group H Member 4 (NR1H4), IR1 submotif (AID 2282946); details: IR1 reporter transcription, actives raise or lower the signal
Sequence of Bile acid receptor (Homo sapiens) (Q96RI1 whole entry, looked up): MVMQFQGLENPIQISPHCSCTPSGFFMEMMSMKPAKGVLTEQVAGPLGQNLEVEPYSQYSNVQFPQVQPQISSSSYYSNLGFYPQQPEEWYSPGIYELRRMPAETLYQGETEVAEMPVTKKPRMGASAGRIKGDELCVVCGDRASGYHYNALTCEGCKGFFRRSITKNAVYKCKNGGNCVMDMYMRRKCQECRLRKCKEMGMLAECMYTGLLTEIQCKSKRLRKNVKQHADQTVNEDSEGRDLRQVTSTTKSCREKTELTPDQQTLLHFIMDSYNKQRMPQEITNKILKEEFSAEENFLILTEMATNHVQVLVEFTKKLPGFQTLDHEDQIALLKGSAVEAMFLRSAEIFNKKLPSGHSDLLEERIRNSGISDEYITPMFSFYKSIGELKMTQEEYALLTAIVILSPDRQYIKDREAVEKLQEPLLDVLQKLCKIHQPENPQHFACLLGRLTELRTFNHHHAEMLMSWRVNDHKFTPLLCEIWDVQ
Procedure, shortened: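 HepG2 cells transiently transfected with multiple cis-promoter-driven reporter units to measure endogenous transcription factor activity; 24 h exposure. Reporter mRNA read by RT-PCR, FAM labelling, HpaI digestion and capillary electrophoresis. Bidirectional fit versus DMSO.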

[2] = ATG_GRE_CIS: Attagene CIS-FACTORIAL HepG2 Assay for human Glucocorticoid Response Elements (GRE) (AID 2282947); details: HepG2 GRE cis-reporter, Attagene multiplex mRNA; actives raise or lower the signal
Procedure, shortened: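 Transiently transfected HepG2 cells carrying GRE cis-reporter units (endogenous TF activity) dosed 24 h; reporter mRNA quantified by RT-PCR, 6-FAM labelling, HpaI digestion and capillary electrophoresis. Bidirectional fit versus DMSO baseline.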

[3] = ATG_ISRE_CIS: Attagene CIS-FACTORIAL HepG2 Assay for human Interferon Regulatory Factor 1 (IRF1) binding to an Interferon-Stimulated Response Element (ISRE) (AID 2282948); details: HepG2 ISRE cis-reporter (Attagene), mRNA transcription readout; actives raise or lower the signal
Procedure, shortened: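 Transfected HepG2 (multiple reporter transcription units, cis elements) dosed 24 h. RNA → oligo(dT) RT → PCR → 6-FAM primer extension → HpaI → CE. DMSO = negative control/baseline.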

[4] = ATG_M_06_CIS: Attagene CIS-FACTORIAL HepG2 Assay for M06 Transcription Factor (Internal Marker) (AID 2282950); details: HepG2 Attagene CIS-FACTORIAL M06 internal marker reporter; actives raise or lower the signal
Procedure, shortened: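 Fluorescence-labelled RT-PCR products from cis-promoter reporter units, cut with HpaI and resolved by capillary electrophoresis, give the signal. Cells are human HepG2, dosed for 24 h. Serves as background control, fitted relative to DMSO.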

[5] = target: Hypoxia-inducible factor 1-alpha (Homo sapiens) (UniProt Q16665); assay: ATG_HIF1a_CIS: Attagene CIS-FACTORIAL HepG2 Assay for human Hypoxia Inducible Factor 1 (HIF1A) (AID 2282951); details: HepG2 Attagene cis-factorial HIF1a reporter transcription; actives raise or lower the signal
Sequence of Hypoxia-inducible factor 1-alpha (Homo sapiens) (Q16665 whole entry, looked up): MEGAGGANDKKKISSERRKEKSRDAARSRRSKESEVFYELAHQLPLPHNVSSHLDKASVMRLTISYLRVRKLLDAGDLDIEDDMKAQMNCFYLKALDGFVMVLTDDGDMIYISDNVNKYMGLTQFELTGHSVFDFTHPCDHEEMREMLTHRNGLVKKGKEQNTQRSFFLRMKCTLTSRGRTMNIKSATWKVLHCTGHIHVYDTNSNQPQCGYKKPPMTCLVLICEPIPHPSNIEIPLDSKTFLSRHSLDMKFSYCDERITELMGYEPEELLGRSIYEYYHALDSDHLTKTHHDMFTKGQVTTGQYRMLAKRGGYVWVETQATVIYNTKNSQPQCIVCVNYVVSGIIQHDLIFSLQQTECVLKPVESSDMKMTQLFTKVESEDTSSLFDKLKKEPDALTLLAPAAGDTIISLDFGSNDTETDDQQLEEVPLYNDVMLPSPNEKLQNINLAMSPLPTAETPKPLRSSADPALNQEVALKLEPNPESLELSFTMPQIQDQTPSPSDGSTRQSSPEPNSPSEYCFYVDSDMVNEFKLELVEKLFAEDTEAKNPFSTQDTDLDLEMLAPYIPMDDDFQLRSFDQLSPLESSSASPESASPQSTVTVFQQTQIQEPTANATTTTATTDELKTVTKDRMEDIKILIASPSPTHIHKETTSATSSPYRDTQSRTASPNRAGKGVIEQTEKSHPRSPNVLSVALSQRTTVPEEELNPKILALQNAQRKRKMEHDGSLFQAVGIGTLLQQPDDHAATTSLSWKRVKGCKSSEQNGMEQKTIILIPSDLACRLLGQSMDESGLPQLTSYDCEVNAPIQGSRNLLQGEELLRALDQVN
Procedure, shortened: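 After 24 h chemical exposure of reporter-transfected HepG2 cells, reporter cDNA was PCR-amplified, labelled by 6-FAM primer extension (2 min 95 C, 20 s 68 C, 10 min 72 C), HpaI-cut (2 h, 37 C) and analysed by CE.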

[6] = target: Hepatocyte nuclear factor 6 (Homo sapiens) (UniProt Q9UBC0); assay: ATG_HNF6_CIS: Attagene CIS-FACTORIAL HepG2 Assay for human Hepatocyte Nuclear Factor 6 (HNF6) (AID 2282952); details: HepG2 Attagene cis-factorial HNF6 reporter transcription; actives raise or lower the signal
Sequence of Hepatocyte nuclear factor 6 (Homo sapiens) (Q9UBC0 whole entry, looked up): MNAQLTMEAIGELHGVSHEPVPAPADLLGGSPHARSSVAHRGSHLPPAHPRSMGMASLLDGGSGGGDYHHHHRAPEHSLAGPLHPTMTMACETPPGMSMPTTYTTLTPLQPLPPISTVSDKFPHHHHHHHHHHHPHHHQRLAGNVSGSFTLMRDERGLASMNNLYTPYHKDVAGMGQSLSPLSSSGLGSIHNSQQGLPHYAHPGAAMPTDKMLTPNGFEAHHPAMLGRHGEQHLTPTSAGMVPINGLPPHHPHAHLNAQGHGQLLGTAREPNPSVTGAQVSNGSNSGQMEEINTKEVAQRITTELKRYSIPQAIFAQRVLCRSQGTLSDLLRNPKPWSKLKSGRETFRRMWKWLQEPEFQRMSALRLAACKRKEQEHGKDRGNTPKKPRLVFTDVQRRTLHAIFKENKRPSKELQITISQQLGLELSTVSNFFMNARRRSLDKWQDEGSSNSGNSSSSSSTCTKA
Procedure, shortened: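 HepG2, transient MRTU transfection (cis promoters); 24 h chemical exposure; total RNA → oligo(dT) RT → PCR → 6-FAM labelling → HpaI cut → CE; bidirectional fit vs DMSO.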

[7] = target: Heat shock factor protein 1 (Homo sapiens) (UniProt Q00613); assay: ATG_HSE_CIS: Attagene CIS-FACTORIAL HepG2 Assay for human Heat Shock Transcription Factor 1 (HSE) (AID 2282953); details: HepG2 HSE cis-reporter, Attagene RNA transcription; actives raise or lower the signal
Sequence of Heat shock factor protein 1 (Homo sapiens) (Q00613 whole entry, looked up): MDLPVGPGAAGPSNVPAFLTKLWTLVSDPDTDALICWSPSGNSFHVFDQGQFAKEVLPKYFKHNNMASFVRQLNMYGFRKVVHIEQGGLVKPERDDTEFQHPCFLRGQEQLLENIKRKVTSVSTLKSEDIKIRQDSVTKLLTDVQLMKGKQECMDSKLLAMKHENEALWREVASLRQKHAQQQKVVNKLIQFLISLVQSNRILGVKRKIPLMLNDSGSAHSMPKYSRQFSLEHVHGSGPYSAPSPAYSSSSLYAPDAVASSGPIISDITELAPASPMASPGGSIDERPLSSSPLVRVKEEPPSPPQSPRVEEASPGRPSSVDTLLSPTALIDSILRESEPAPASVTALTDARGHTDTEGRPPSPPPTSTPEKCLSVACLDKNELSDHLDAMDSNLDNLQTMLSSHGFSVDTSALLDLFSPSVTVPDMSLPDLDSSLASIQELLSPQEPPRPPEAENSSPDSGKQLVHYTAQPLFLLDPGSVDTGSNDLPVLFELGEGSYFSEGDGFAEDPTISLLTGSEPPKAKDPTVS
Procedure, shortened: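 After a 24 h incubation with test chemical, transfected HepG2 cells were harvested for RNA; reporter transcripts were measured by RT-PCR and capillary electrophoresis. Values reflect gain or loss of signal relative to DMSO.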

[8] = ATG_MRE_CIS: Attagene CIS-FACTORIAL HepG2 Assay for human Metal Responsive Element (MRE) (AID 2282954); details: HepG2 MRE cis-reporter transcription, Attagene multiplex; actives raise or lower the signal
Procedure, shortened: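 HepG2 cells transiently transfected with cis-element-driven reporter units; mRNA measured 24 h after dosing. Reporter transcripts quantified by RT-PCR, FAM labelling, HpaI digestion and capillary electrophoresis; bidirectional fit versus DMSO.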

[9] = target: Paired box protein Pax-6 (Homo sapiens) (UniProt P26367); assay: ATG_Pax6_CIS: Attagene CIS-FACTORIAL HepG2 Assay for human Paired Box 6 (PAX6) (AID 2282956); details: HepG2 CIS-FACTORIAL PAX6 reporter transcription, RNA readout; actives raise or lower the signal
Sequence of Paired box protein Pax-6 (Homo sapiens) (P26367 whole entry, looked up): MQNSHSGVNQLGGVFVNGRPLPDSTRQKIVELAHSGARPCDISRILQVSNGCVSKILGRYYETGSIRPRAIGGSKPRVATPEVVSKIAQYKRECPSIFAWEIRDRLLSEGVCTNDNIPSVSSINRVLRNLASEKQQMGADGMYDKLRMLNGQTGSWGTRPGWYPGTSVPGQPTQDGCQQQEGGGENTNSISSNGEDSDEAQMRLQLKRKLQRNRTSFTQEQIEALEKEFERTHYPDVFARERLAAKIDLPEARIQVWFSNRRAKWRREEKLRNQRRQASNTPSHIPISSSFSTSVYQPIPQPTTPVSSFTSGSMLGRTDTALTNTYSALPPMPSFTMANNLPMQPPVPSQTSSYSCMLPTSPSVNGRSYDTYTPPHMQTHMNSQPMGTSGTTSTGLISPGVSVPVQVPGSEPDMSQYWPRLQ
Procedure, shortened: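 Transient MRTU transfection of HepG2 → compound exposure 24 h → TriZol RNA, oligo(dT) RT → PCR, 6-FAM primer extension, HpaI cut → capillary electrophoresis; activity fitted both directions against DMSO.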

[10] = ATG_PXRE_CIS: Attagene CIS-FACTORIAL HepG2 Assay for human Pregnane X Receptor Element (PXRE) (AID 2282957); details: HepG2 Attagene CIS-FACTORIAL PXRE reporter, mRNA; actives raise or lower the signal
Procedure, shortened: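 Transfect HepG2 with MRTUs (cis promoter elements); dose chemical, incubate 24 h; isolate RNA, RT with oligo(dT), PCR, 6-FAM label, HpaI cut, CE. Gain/loss fit vs DMSO.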

[11] = ATG_PPRE_CIS: Attagene CIS-FACTORIAL HepG2 Assay for human Peroxisome Proliferator-activated Response Element (PPRE) (AID 2282958); details: HepG2 PPRE cis-element reporter, Attagene transcription factor profiling; actives raise or lower the signal
Procedure, shortened: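 PPRE activity in HepG2: transient cis-reporter transfection, 24 h compound incubation, reporter mRNA by RT-PCR and CE fluorescence; gain/loss fitted against DMSO.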

[12] = ATG_RORE_CIS: Attagene CIS-FACTORIAL HepG2 Assay for human RAR-related Orphan Receptor Element (RORE) (AID 2282959); details: HepG2 Attagene cis-factorial RORE reporter, mRNA; actives raise or lower the signal
Procedure, shortened: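 A 24-hour exposure of transfected HepG2 hepatoma cells precedes RNA isolation and reporter RT-PCR. Labeled products are digested with HpaI and resolved by capillary electrophoresis, with gain or loss of signal scored relative to DMSO.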

[13] = ATG_Sox_CIS: Attagene CIS-FACTORIAL HepG2 Assay for human SRY-box transcription factor (SOX) (AID 2282960); details: HepG2 Attagene cis-factorial SOX reporter, mRNA; actives raise or lower the signal
Procedure, shortened: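 HepG2, cis reporter units, 24 h exposure. Reporter mRNA: RT-PCR → FAM labelling → HpaI → CE fluorescence. Bidirectional fit vs DMSO.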

[14] = target: Transcription factor Sp1 (Homo sapiens) (UniProt P08047); assay: ATG_Sp1_CIS: Attagene CIS-FACTORIAL HepG2 Assay for human Specificity Protein 1 (Sp1) (AID 2282961); details: HepG2 Sp1 cis-reporter transcription, actives raise or lower the signal
Sequence of Transcription factor Sp1 (Homo sapiens) (P08047 whole entry, looked up, the tested form may be a part): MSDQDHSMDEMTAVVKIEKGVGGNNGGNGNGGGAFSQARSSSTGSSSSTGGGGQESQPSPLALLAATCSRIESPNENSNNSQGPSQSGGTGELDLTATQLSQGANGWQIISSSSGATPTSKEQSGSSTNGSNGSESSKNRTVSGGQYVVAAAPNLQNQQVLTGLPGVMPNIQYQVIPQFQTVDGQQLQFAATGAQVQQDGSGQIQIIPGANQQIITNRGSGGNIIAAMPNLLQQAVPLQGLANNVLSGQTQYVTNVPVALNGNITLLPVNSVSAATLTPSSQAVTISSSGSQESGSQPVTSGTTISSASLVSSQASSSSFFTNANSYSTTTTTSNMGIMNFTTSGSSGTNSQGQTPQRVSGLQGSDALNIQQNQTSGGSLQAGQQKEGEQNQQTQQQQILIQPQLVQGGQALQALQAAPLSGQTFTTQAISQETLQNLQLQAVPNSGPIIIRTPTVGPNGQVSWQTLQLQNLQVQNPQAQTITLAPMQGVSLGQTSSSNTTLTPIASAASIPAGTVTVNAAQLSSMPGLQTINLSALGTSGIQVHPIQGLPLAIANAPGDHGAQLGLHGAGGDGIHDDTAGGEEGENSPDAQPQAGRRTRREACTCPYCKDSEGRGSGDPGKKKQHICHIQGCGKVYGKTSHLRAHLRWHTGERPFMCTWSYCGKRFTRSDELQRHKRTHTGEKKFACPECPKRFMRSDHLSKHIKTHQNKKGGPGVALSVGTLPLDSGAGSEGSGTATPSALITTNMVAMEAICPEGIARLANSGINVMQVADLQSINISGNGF
Procedure, shortened: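 Liver-derived HepG2 cells, cis-element reporter library, 24 h treatment; RNA isolated, cDNA amplified with reporter-specific primers, FAM-labeled fragments sized on capillary analyzer. DMSO baseline, bidirectional curve fit.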

[15] = ATG_SREBP_CIS: Attagene CIS-FACTORIAL HepG2 Assay for human Sterol Regulatory Element Binding (SREBP) (AID 2282962); details: HepG2 Attagene cis-factorial SREBP reporter, mRNA; actives raise or lower the signal
Procedure, shortened: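 Transfected HepG2 (cis-regulated reporter library, endogenous TFs) → compound 24 h → total RNA → oligo(dT) RT → reporter-specific PCR → FAM primer extension, HpaI cut → CE fluorescence. Fit bidirectional vs DMSO.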

[16] = ATG_TA_CIS: Attagene CIS-FACTORIAL HepG2 Assay for human TA Basal Promoter (AID 2282964); details: HepG2 Attagene CIS-factorial TA basal promoter reporter; actives raise or lower the signal
Procedure, shortened: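 Multiplexed mRNA reporter assay, HepG2, 24 h. Reporter cDNA amplified, 6-FAM primer-extended, HpaI-cut, CE-sized; DMSO = negative control and baseline.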

[17] = ATG_TCF_b_cat_CIS: Attagene CIS-FACTORIAL HepG2 Assay for human T-Cell-Factor with beta-catenin (TCF/b-cat) (AID 2282965); details: HepG2 TCF/beta-catenin cis-reporter transcription, actives raise or lower the signal
Procedure, shortened: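 HepG2 cells transiently transfected with cis-promoter-driven multiplexed reporter units; reporter mRNA measured 24 h after dosing by RT-PCR, FAM labelling, HpaI digestion and capillary electrophoresis. Bidirectional fitting relative to DMSO baseline.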

[18] = ATG_M_32_CIS: Attagene CIS-FACTORIAL HepG2 Assay for M32 Transcription Factor (Internal Marker) (AID 2282949); details: HepG2 Attagene cis-factorial M32 reporter, mRNA; actives raise or lower the signal;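 further: background control marker of the multiplexed CIS panel rather than a real target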
Procedure, shortened: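 HepG2 cells transiently transfected with multiplexed cis-regulated reporter units, dosed 24 h. Reporter mRNA quantified by RT-PCR, 6-FAM labelling, HpaI digestion and capillary electrophoresis; bidirectional fit vs DMSO.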

[19] = ATG_PBREM_CIS: Attagene CIS-FACTORIAL HepG2 Assay for human Phenobarbital-responsive Enhancer Module (PBREM) (AID 2282955); details: HepG2 PBREM cis-reporter, Attagene multiplexed transcription; actives raise or lower the signal
Procedure, shortened: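 Measures endogenous factor action on a phenobarbital-responsive enhancer module. HepG2 transiently carrying cis reporters, 24 h treatment, mRNA read-out by RT-PCR plus capillary electrophoresis.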

[20] = target: Signal transducer and activator of transcription 3 (Homo sapiens) (UniProt P40763); assay: ATG_STAT3_CIS: Attagene CIS-FACTORIAL HepG2 Assay for human Signal Transducer and Activator of Transcription 3 (STAT3) (AID 2282963); details: HepG2, Attagene cis-factorial STAT3 reporter transcription; actives raise or lower the signal
Sequence of Signal transducer and activator of transcription 3 (Homo sapiens) (P40763 whole entry, looked up): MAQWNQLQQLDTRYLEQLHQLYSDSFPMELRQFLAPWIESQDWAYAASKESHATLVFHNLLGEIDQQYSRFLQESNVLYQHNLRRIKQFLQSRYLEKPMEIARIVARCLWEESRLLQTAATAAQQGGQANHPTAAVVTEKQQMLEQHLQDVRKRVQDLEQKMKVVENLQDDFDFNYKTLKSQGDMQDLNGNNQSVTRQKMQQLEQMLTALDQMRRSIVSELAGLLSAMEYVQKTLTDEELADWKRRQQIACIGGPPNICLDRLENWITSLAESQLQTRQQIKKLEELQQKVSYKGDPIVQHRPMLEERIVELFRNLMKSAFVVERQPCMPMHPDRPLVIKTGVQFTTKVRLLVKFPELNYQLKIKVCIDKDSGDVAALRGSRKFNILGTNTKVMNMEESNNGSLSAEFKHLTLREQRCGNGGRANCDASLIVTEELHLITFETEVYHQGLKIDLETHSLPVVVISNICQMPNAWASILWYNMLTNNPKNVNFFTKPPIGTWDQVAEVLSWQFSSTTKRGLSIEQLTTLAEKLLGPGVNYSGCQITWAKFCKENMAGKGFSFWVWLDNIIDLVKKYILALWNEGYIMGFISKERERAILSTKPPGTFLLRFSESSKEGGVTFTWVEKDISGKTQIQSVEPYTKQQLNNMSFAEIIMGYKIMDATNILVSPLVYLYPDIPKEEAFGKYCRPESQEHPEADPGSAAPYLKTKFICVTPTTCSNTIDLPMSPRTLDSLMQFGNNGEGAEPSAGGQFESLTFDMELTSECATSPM
Procedure, shortened: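 HepG2 cells transiently transfected with multiple cis-element-driven reporter units report endogenous transcription factor activity. After 24 h compound exposure, reporter mRNA is measured by RT-PCR, 6-FAM labelling, HpaI digestion and capillary electrophoresis. Fitted bidirectionally versus DMSO.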

Measured: AC50

CC(C)(N)CO
not listed: [18] | [19] | [20]
inactive: all other assays above

NCCCN1CCOCC1
not listed: [2] | [12]
inactive: all other assays above

C=CCOC(=O)CCC1CCCCC1
not listed: [2] | [7] | [12]
inactive: all other assays above

O=C1c2ccccc2C(=O)N1SC1CCCCC1
active: [1] 142 µM | [18] 189 µM | [7] 37.9 µM | [10] 148 µM | [14] 59.1 µM
not listed: [2] | [11] | [20]
inactive: all other assays above

CC(C)c1ccc(C(C)C)cc1
active: [5] 100 µM | [15] 152 µM
not listed: [2] | [10] | [11]
inactive: all other assays above

CC(=O)Nc1ccc(C)cc1C
not listed: [2] | [10] | [12]
inactive: all other assays above

O=P(c1ccccc1)(c1ccccc1)c1ccccc1
active: [10] 5.59 µM
not listed: [2] | [11] | [19]
inactive: all other assays above

Sc1nc(S)nc(S)n1
not listed: [2] | [11] | [15] | [19]
inactive: all other assays above

CCCc1c(OCCCOc2ccc(OCC(=O)O)cc2)ccc(C(C)=O)c1O
active: [8] 79.2 µM | [10] 8.44 µM | [12] 4.66 µM | [16] 26.7 µM | [17] 25.6 µM
not listed: [2] | [5] | [7] | [11] | [18] | [19]
inactive: all other assays above

CNCCO
not listed: [2] | [19] | [20]
inactive: all other assays above

O=c1[nH]nnc2ccccc12
not listed: [2] | [10] | [11] | [13]
inactive: all other assays above

CCC(C(=O)NC(N)=O)c1ccccc1 (centres undefined)
not listed: [2] | [7] | [13] | [19] | [20]
inactive: all other assays above

OCC(CO)(CO)COCC(CO)(CO)CO
not listed: [2] | [11] | [15]
inactive: all other assays above

OC1C(O)C(O)C(O)C(O)C1O (centres undefined)
not listed: [2] | [18] | [19]
inactive: all other assays above

c1ccc(CCCc2ccccn2)cc1
active: [8] 81.5 µM | [19] 67 µM | [10] 100 µM
not listed: [2] | [11] | [13]
inactive: all other assays above
